Test results: PubChem BioAssay (NCATS)
Inconclusive results are not listed. A call without a number means that no potency is given here. Activity calls are given as the source filed them. The call rests on the fitted dose curve; in most records, active means well fitted inhibition curve with a large enough effect; inconclusive means small, poorly fitted or top-dose-only effect; inactive means flat fitted curve, though single readings scatter.

target: Calcium and integrin-binding protein 1 (Homo sapiens) (UniProt Q99828); test: Primary qHTS for Identification of Calcium Integrin Binding Protein 1 (CIB1) Competitor (AID 1508620); conditions: CIB1-GST / FITC-alphaIIb peptide fluorescence polarization; series mostly up to 114 µM; further: top concentration of the series differs between compounds
Sequence (Q99828 whole entry, looked up): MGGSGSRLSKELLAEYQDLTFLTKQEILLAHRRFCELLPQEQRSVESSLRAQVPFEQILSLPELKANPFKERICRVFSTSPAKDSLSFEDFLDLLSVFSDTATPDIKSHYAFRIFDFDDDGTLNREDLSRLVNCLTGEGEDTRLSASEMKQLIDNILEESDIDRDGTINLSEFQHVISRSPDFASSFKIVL
How it was run: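 Fluorescence polarization competition: GST-tagged CIB1 (1 uM final) preincubated with compound 15 min at room temperature, then FITC-labelled alphaIIb peptide (100 nM final) added. After 15 min at room temperature, polarization read at Ex 480/Em 540.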

Structure (SMILES)	Potency
COc1cccc(OC)c1C1=Nn2c(nnc2-c2ccccc2C)SC1	inactive
Cc1cccc(NS(=O)(=O)c2ccc3c(c2)CCC(=O)N3)c1	inactive
O=C(Cc1ccc(Cl)c(Cl)c1)Nc1ccc(S(=O)(=O)O)cc1	inactive
c1nc(NCc2ccc3c(c2)OCO3)c2cc(-c3ccc4c(c3)OCCO4)ccc2n1	inactive
Cc1cnc(-c2ccccc2C(F)F)nc1NCc1ccc(-n2ccnn2)cc1	inactive
O=C1CN(S(=O)(=O)c2c(F)cccc2F)CCN1S(=O)(=O)c1ccc2c(c1)OCCO2	inactive
COc1cccc(NS(=O)(=O)c2ccc(NCc3cccc(OC)c3O)cc2)c1	inactive
O=C1c2ccccc2C(=O)N1c1noc2ccccc12	inactive
Cc1nnc2sc(-c3cccc(NC(=O)c4ccc(-c5cccc(Cl)c5)o4)c3)nn12	inactive
Cc1cc(C)nc(NC(=S)N2CCN(c3ccc(Cl)c(Cl)c3Cl)CC2)c1	inactive
CCOC(=O)c1ccc2c(c1)c(C(C)=O)c(C)n2-c1ccc(OC)cc1	inactive
N#Cc1nc(Nc2cccc3ccccc23)nc(NC2CCCC2)n1	inactive
N#Cc1nc(NCC(F)F)nc(Nc2cc(F)cc(F)c2)n1	inactive
O=C(OCC#CCSc1nnc(-c2cccc3ccccc23)o1)c1ccsc1	inactive
CCOC(=O)c1ccc(-c2ccc3ncnc(NCc4csc(C)n4)c3c2)o1	inactive
O=C(COc1ccccc1Br)NCCc1nc2ccccc2[nH]1	inactive
CCOC(=O)C1CCN(C(=O)C2(NC(=O)Nc3ccccc3Cl)CCCCC2)CC1	inactive
N#Cc1c(-c2ccc(F)c(Br)c2)no[n+]1[O-]	inactive
Nc1scc2c(C(=O)O)nn(-c3ccccc3)c(=O)c12	inactive
N#Cc1nc(Nc2ccc(-c3ccccc3)cc2)nc(NC2CCCC2)n1	inactive

Structure (SMILES)	Potency
COc1cc(O)c(C(CC(=O)N2CCC(Cc3ccccc3)CC2)c2ccc(C)cc2)c(OC)c1 (stereo not given)	inactive
O=C1c2ccccc2C(=O)N1c1ccccc1O	inactive
O=C(Cc1ccc(Cl)c(Cl)c1)Nc1ccc(S(=O)(=O)Nc2cccc(O)c2)cc1	inactive
Cc1nnc(-c2ccccc2C(C)C)nc1NCc1ccc(-c2cccnc2)cc1	inactive
CN(Cc1ccc(-c2ccc(C#N)cc2)o1)c1ccc(N2CCN(C(=O)OC(C)(C)C)CC2)cc1	inactive
Cc1sc(NC(=O)Cc2ccc3c(c2)OCO3)nc1-c1ccc2c(c1)CCN2C(=O)c1ccccc1C(F)(F)F	inactive
N#Cc1ccc(CNc2nc(-c3ccccc3C(F)(F)F)nc3ccccc23)cc1	inactive
O=C(OCC#CCNc1nnc(-c2cccc3ccccc23)o1)c1cccs1	inactive
C=CCNc1oc(-c2cccnc2)nc1C#N	inactive
O=C1CCc2cc(S(=O)(=O)Nc3ccc4c(c3)OCCO4)ccc2N1	inactive
CCCN1CCN(c2cccc(Nc3nn4c(=O)c5ccccc5nc4s3)c2)CC1	inactive
COc1cccc(C2=Nn3c(nnc3-c3ccccc3O)SC2)c1	inactive
CC(=O)Nc1sc2c(c1-c1cc3ccccc3[nH]1)CCNC2	inactive
O=C1CCCC2=C1[C@@]1(CCC(c3ccccc3)C1)N=C(Nc1nc3ccccc3o1)N2 (stereo not given in full)	inactive
COc1ccc(C2Nc3ccccc3C(=O)N2Cc2ccccc2)cc1COc1ccc(NC(C)=O)cc1 (stereo not given)	inactive
Fc1ccc(-c2ccc(Nc3nc(-c4ccncc4)nc4ccccc34)cc2F)c(F)c1	inactive
O=C(CNC(=O)c1cccc2ccccc12)OC(C(=O)Nc1cc(C(F)(F)F)ccc1Cl)c1ccccc1 (stereo not given)	inactive
O=S1(=O)N=C(OCc2ccccc2)c2ccccc21	inactive
c1nc(NCCC2CCCO2)c2cc(-c3ccc4c(c3)OCO4)ccc2n1 (stereo not given)	inactive
Cc1cccc(-n2cnc3cc(C(=O)NC(C)(C)C)ccc32)c1	inactive
